Assay outcomes as filed in PubChem BioAssay.
Rows were chosen to be rich in hits. Some 1.2% of all compounds tested hit in one or more screens of this group.
KCNH2 WT inh – qHTS for Inhibitors of KCHN2 3.1: Wildtype qHTS; Voltage-gated inwardly rectifying potassium channel KCNH2 (Homo sapiens), Q12809; U2OS, BacMam KCNH2, thallium flux FluxOr; active compounds read low; activity change, % at 1.84 µM; 340,000 compounds, 0.37% hits;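 active means maximum activity change below -70%; inconclusive means maximum activity change between -70% and -50%; inactive means maximum activity change above -50%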
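U2OS cells were transduced with wild-type KCNH2 virus (2.03 x 10^8 / mL) for 4 h at room temperature, then cultured overnight at 37 C. Thallium flux was read with FluxOr dye. Rate constants were normalized to DMSO controls.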
PTAP TSG101 blk – qHTS Assay for Iinhibitors of HIV-1 Budding by Blocking the Interaction of PTAP/TSG101. Fluorescence polarization, FITC-PTAP peptide / Tsg101 binding. Potency, µM (highest dose often 115 µM), most hits filed as inhibitors. 340,000 tested, under 10 active; active means well fitted inhibition curve with a large enough effect in the main read-out, with a control signal flat, not every such curve was filed as active; inconclusive means small, poorly fitted or top-dose-only effect, or effect the other way, or a change in a side signal; inactive means no such curve, though single readings can be large or run the other way
Target sequence (Q99816 whole entry, looked up): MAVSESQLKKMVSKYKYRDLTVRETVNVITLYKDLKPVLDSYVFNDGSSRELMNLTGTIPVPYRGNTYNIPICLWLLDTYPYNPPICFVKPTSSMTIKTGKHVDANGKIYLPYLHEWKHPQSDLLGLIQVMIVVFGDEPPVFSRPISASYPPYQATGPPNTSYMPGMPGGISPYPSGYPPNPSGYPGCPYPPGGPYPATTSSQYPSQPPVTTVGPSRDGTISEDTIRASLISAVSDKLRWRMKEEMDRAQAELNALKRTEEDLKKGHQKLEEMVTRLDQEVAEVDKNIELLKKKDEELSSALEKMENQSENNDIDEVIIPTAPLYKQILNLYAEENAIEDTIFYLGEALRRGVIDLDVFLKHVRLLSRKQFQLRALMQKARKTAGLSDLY
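Steps: Tsg101 binding domain dispensed (10 uM final), compounds pinned in DMSO, FITC-labeled PTAP-motif peptide added (50 nM final); after 20 min binding at room temperature, polarization measured.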
KCNH2 3.1 block – qHTS for Inhibitors of KCHN2 3.1: Mutant qHTS; AID 720553, 2013; U2OS KCNH2 3.1, thallium flux FluxOr; active compounds read low; 340,000 compounds, 0.95% hits; activity change, % (tested at about 1.8 µM); Potassium voltage-gated channel subfamily H member 2, brain isoform KCNH2 3.1 (human);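 active means maximum activity change below -70%; inconclusive means maximum activity change from -70% to -50%; inactive means maximum activity change above -50%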;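 further: thallium influx rate constant from kinetic fluorescence after stimulation buffer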
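U2OS cells transduced with KCNH2 3.1 mutant virus (1.77 x 10^8 /mL, 4 h), plated overnight at 37 C, loaded 45 min with FluxOr dye plus Red40 quencher. Thallium flux rate constant from kinetic reads after stimulation buffer, normalised to controls.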
Tb PFK block – qHTS Assay to Find Inhibitors of T. brucei phosphofructokinase; T. brucei PFK, ADP-Glo luminescence; 330,000 compounds, 0.17% hits; ATP-dependent 6-phosphofructokinase (Trypanosoma brucei brucei), O15648; Potency, µM (doses to about 57.5 µM), most hits filed as inhibitors; active means well fitted inhibition curve with a large enough effect; inconclusive means small, poorly fitted or top-dose-only effect, or effect the other way; further: nearly all actives have a fitted effect of over 60% in size
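1.25 nM PFK with 0.5 mM F6P and 0.1 mM ATP in 0.1 M TEA pH 8.0, 5 mM MgCl2, incubated 45 min at room temperature; ADP measured by ADP-Glo luminescence; compounds titrated up to 57 uM.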
Of the large screens only hits and unclear results are named; the others gave an inactive call.

COc1ccccc1NC(=O)C(C)OC(=O)CSCC(=O)Nc1cc(C)on1 (stereo not drawn)	none
C[C@@H]1CN([C@H](C)CO)C(=O)c2cccc(NC(=O)c3ccncc3)c2O[C@@H]1CN(C)Cc1ccc(C(=O)O)cc1	KCNH2 3.1 block -85
O=C(Cc1ccc(Cl)cc1)Nc1ccc(S(=O)(=O)Nc2cnc3ccccc3n2)cc1	Tb PFK block inconclusive
CC(=O)N1CCc2cc(S(=O)(=O)CCC(=O)N(C)Cc3ccco3)ccc21	none
CCc1nnc(NC(=O)Cc2c[nH]c3ccccc23)s1	KCNH2 3.1 block -144
Cc1cccc2c1-c1sc(C(=O)Nc3ccccc3N3CCN(C)CC3)cc1CO2	KCNH2 3.1 block -71.4
CN(C)CCCN(C(=O)CCc1ccccc1)c1nc2ccc(F)cc2s1	none
C/C(=N\NC(=O)c1nnn(-c2nonc2N)c1-c1cccs1)c1cccc(O)c1	none
COc1ccc(CCN(C)Cc2ccc(OCc3ccccc3)c(OC)c2)cc1OC	KCNH2 3.1 block -79.5
COc1ccc(-c2cc(C(F)(F)F)nc(SCC(=O)NCc3cnn(C)c3C)n2)cc1OC	KCNH2 WT inh -174.0
CCN(CC)CCCCCCCCOC(=O)c1cc(OC)c(OC)c(OC)c1	none
CO/N=C/c1ccc(N2CCN(C(=O)c3ccc(F)cc3)CC2)c([N+](=O)[O-])c1	KCNH2 3.1 block -102
O=C(CCCCCNC(=S)Nc1ccccc1)C[N+](=O)[O-]	none
COc1ccc(-c2nc3cc(C)ccn3c2NCc2ccc3c(c2)OCO3)cc1	KCNH2 WT inh -83.3, KCNH2 3.1 block -81.4
N/C(=N\c1nc2c(c(=O)[nH]1)CCC2)Nc1cccc(Cl)c1	none
O=C1c2cccc(OCC(=O)N3CCCc4ccccc43)c2CCN1Cc1cccnc1	Tb PFK block inconclusive
O=c1c2ccccc2ncn1Cc1ccc(Cl)cc1	KCNH2 3.1 block -98.3
Cn1nnc(NC(=O)c2ccc(Br)o2)n1	KCNH2 3.1 block -77
CCC1(O)CC2CN(CCc3c([nH]c4ccccc34)C(C(=O)OC)(c3cc4c(cc3OC)N(C=O)C3C(O)(C(=O)OC)C(OC(C)=O)C5(CC)C=CCN6CCC43C65)C2)C1 (stereo not drawn)	none (no result: KCNH2 3.1 block, Tb PFK block)
CC1=CC(C)(C(Cl)(Cl)Cl)C(C)=CC1=NO (stereo not drawn)	none (no result: PTAP TSG101 blk, Tb PFK block)
C[C@H](CO)N1C[C@H](C)[C@@H](CN(C)Cc2ccc3c(c2)OCO3)Oc2c(NC(=O)C3CCCCC3)cccc2C1=O	KCNH2 3.1 block -96
CCn1c(=O)cc(OCC(=O)NCCCN2CCC(C)CC2)c2ccccc21	KCNH2 3.1 block -77
CC1=C(C#N)C(=O)N(C2CCS(=O)(=O)C2)C(=O)/C1=C\c1ccco1 (stereo not drawn)	Tb PFK block 15.1µM (no result: KCNH2 WT inh, PTAP TSG101 blk, KCNH2 3.1 block)
Fc1ccc(C(CCNCc2ccccn2)c2ccc(Cl)cc2)cc1 (stereo not drawn)	KCNH2 WT inh -89.4, KCNH2 3.1 block -90.6
C=CCn1c(SCC(=O)Nc2ccc3c(c2)CCC3)nnc1-c1cccs1	KCNH2 WT inh -94, KCNH2 3.1 block -76
Cc1ccc(-n2ncc3c2CCCC3NC(=O)c2csnn2)cc1C (stereo not drawn)	KCNH2 WT inh -89.3
COc1cc(OC)c(NC(=O)c2ccc3c(SCC(=O)O)c4c(nc3c2)CCCC4)cc1Cl	KCNH2 3.1 block -104
FC(F)(F)c1ccc(-c2noc(CN3CCCN(C4CCCCC4)CC3)n2)cc1	KCNH2 3.1 block -94
COC(=O)c1cc(S(=O)(=O)N(C)C2CCCCC2)cn1C	none
COc1ccc(S(=O)(=O)N2CCN(C(=O)C3COc4ccccc4O3)CC2)cc1 (stereo not drawn)	Tb PFK block 27µM
Cc1noc(C)c1CSc1nc2[nH]ncc2c(=O)n1-c1ccccc1	none
Cc1cccn2c(NCc3ccc4c(c3)OCO4)c(-c3ccc(O)cc3)nc12	KCNH2 3.1 block -94.2
CCN(CC)C(=O)c1cn(C)c(=O)c2cc(OC)c(OC)cc12	KCNH2 3.1 block -197.6
C#CCOCCOCCOCCNc1nc(N2CCN(C(=O)Cn3cc(CC(C)O)nn3)CC2)nc(N2CCN(C(=O)[C@H](C)n3cc(CCCN=C(N)N)nn3)CC2)n1 (stereo partly drawn)	KCNH2 3.1 block -147
COc1ccccc1CNC(=O)CCCC(=O)n1ncc2cc(C)ccc21	none
CS(=O)(=O)N1CCCC(C(=O)Nc2ccc(Br)cc2F)C1 (stereo not drawn)	none
CCCC[C@]12Cc3cc(OC)c(OC)cc3C(O1)C1=C(O2)C(=O)c2ccccc2C1=O	none (no result: KCNH2 WT inh, PTAP TSG101 blk, KCNH2 3.1 block)
CC(C)(C)c1ccc(OCCCCCCN2CCNCC2)cc1	none (no result: Tb PFK block)
COc1ccccc1CNC(=O)Cn1cc([N+](=O)[O-])ccc1=O	none
CCOc1ccc(NC(=O)CN2CCN(CC(=O)Nc3ccc(F)c(F)c3)CC2)cc1	KCNH2 WT inh -117, KCNH2 3.1 block -93
O=C1NCN(c2ccccc2)C12CCN(CCCC(c1ccc(F)cc1)c1ccc(F)cc1)CC2	KCNH2 WT inh -193.6
Cc1cnc(NC(=O)c2cccc(S(=O)(=O)N3CCOCC3)c2)s1	none
CC(C)N(Cc1ccccc1)C(=O)C1CCCN(c2ncnc3c2nc2n3CCCCC2)C1 (stereo not drawn)	KCNH2 3.1 block -98
COc1ccc(C2NC(=S)NC(C)=C2C(=O)N2CCOCC2)cc1 (stereo not drawn)	KCNH2 WT inh -278.1
CSc1oc(-c2ccccc2)nc1S(=O)(=O)c1ccc(F)cc1	KCNH2 3.1 block -89.8
C=CC[C@H](CC(=O)N(CCO)Cc1ccccc1)C(=O)N[C@H](COC(=O)[C@@H](CC=C)Cc1ccc(F)cc1)Cc1ccccc1	none
C[C@@H](C(=O)OCn1nnc2ccccc2c1=O)N1C(=O)C2CCCCC2C1=O (stereo partly drawn)	none
CS(=O)(=O)NCCSCc1ccccc1	none
Cc1cccc(-n2c(SCC(=O)Nc3ccc4c(c3)OCO4)nnc2-c2ccoc2C)c1	KCNH2 WT inh -90, KCNH2 3.1 block -71
CCCCN1CC(COCc2ccccc2)Oc2ccccc2S1(=O)=O (stereo not drawn)	none
CCOc1ccc(NC(=O)CN2C(=O)CSC2=O)cc1	KCNH2 3.1 block -90
Cc1cccc(-c2cc3nc4c(c(NCc5ccco5)n3n2)CCCC4)c1	KCNH2 WT inh inconclusive, KCNH2 3.1 block -83
COCCCNCCCCOc1ccc(OCc2ccccc2)cc1	KCNH2 3.1 block -77
Cc1cc(C)c2c(n1)SCC(=O)N2CC(=O)Nc1ccc(C)c(C)c1	KCNH2 3.1 block -130
OCCC1CN(Cc2ccc(F)cc2)CCN1CCCc1ccccc1 (stereo not drawn)	KCNH2 3.1 block inconclusive
CC(=O)c1c(C)[nH]c(C(=O)OCC(=O)N(CC(C)C)C2CCS(=O)(=O)C2)c1C (stereo not drawn)	none
C[C@H](CO)N1C[C@H](C)[C@@H](CN(C)S(=O)(=O)c2cn(C)cn2)Oc2cc(Br)ccc2S1(=O)=O	none (no result: PTAP TSG101 blk, Tb PFK block)
COc1ccc(NC(=O)COC(=O)CNC(=O)c2cccs2)cc1Cl	none
